An excerpt weighted towards active compounds, which were near 12% of everything screened.
Sfp PPTase inh: blocks B. subtilis Sfp PPTase activity; Q9F4F7; Biochemical Sfp PPTase activity, qHTS; Potency, µM, for the others: largest response in the series, negative = inhibition, hits mostly inhibitors; 310,000 compounds, 3.5% hits; AID 1490;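 further: the enzyme is Sfp with the accession as filed and its product quenches rhodamine fluorescence; 0% = enzyme reaction without inhibitor and -100% = no enzyme wells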
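Compounds were incubated with enzyme (final 15 nM) for 15 min at room temperature before substrate addition started the reaction. Fluorescence at 525 nm excitation, 598 nm emission was recorded immediately and after 30 minutes.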
BAZ2B inh: BAZ2B (human) inhibition; Q9UIF8; AlphaScreen BAZ2B-H3K14Ac peptide displacement; Potency, µM (titrated, usually from 114 µM), for inactives: at the highest dose activity change, negative = inhibition, usual class: inhibitors; 360,000 compounds, 4.4% hits; further: on the % scale 0 is the no-effect control and ±100 the full control effect; nearly all actives have a fitted effect of over 60% in size
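In this displacement format the biotinylated H3(5-23) peptide acetylated at Lys14 serves as ligand at 50 nM, with BAZ2B at 50 nM in PBS pH 7.4 containing 0.01% Tween-20. Donor and acceptor beads are 10 ug/mL final.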
G9a inh: blocks human histone lysine methyltransferase G9a; Q96KQ7; G9a H3K9 monomethylation, AlphaScreen, 2 h; Potency, µM (highest dose often 102 µM), for inactives: at the highest dose activity, negative = inhibition, most hits filed as inhibitors; 350,000 compounds, 8.8% hits; further: on the % scale 0 is the no-effect control and ±100 the full control effect; nearly all actives have a fitted effect of over 75% in size
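G9a (20 nM) preincubated 15 min RT with compounds, then 500 nM biotinylated H3K9 peptide and 20 uM SAM added; 2 h RT reaction. Monomethyl-H3K9 product detected by AlphaScreen with anti-H3K9me1 antibody, streptavidin donor and anti-rabbit IgG acceptor beads.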
HP1b binding inh: HP1-beta chromodomain-methylated histone interaction inhibition; 390,000 compounds, 0.56% hits; AlphaScreen HP1-beta / biotin-H3K9me3 peptide binding; P83916; Potency, µM (doses to about 114 µM), inactives show top-dose activity change, negative = inhibition, usual class: inhibitors; further: nearly all actives have a fitted effect of over 70% in size
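AlphaScreen: HP1-beta (50 nM) preformed 30 min with biotin-H3(1-18)K9me3 peptide (50 nM) in PBS pH 7.4, 0.01% Tween-20. Compound added for 30 min at RT, then streptavidin donor/nickel chelate acceptor beads (10 ug/mL) for 30 min.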
TDP1 inh: TDP1 (human) enzyme inhibition | Q9NUW8 | recombinant TDP1, AlphaScreen DNA substrate cleavage | Potency, µM (top dose mostly 130 µM), inactives show at the top dose activity change, negative = inhibition, most hits filed as inhibitors | 350,000 compounds, 0.28% hits | AID 485290; further: on the % scale 0 is the no-effect control and ±100 the full control effect; nearly all actives have a fitted effect of over 40% in size
Target sequence (Q9NUW8 whole entry, looked up): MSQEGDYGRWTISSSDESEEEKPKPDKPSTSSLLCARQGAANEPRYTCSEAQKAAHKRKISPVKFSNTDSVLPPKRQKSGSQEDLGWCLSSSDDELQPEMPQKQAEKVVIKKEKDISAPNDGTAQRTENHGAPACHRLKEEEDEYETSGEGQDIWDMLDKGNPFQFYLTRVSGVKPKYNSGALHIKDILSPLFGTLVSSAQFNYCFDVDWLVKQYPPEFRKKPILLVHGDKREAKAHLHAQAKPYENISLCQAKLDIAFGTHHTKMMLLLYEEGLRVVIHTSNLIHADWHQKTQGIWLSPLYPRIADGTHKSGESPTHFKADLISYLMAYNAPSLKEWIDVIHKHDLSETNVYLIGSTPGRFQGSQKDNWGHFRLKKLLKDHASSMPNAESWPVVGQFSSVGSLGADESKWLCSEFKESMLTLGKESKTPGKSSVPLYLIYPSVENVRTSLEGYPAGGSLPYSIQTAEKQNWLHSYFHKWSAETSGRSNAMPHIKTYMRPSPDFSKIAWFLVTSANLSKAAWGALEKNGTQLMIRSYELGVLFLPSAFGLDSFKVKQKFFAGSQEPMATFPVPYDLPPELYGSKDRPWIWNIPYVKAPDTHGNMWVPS
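Compounds were preincubated with Tdp1 (1 nM final) for 15 min at room temperature before substrate (15 nM final) started a 5 min reaction; beads (10 ug/ml final) were then added for 10 min before AlphaScreen detection.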
JMJD2A Tudor inh: JMJD2A Tudor domain (human) inhibition; AID 504339; 390,000 compounds, 4.4% hits; Potency, µM (top dose mostly 114 µM), without a hit: at the top dose activity change, negative = inhibition, actives largely listed as inhibitors; AlphaScreen JMJD2A-Tudor / H3K4me3 peptide binding; further: on the % scale 0 is the no-effect control and ±100 the full control effect; nearly all actives have a fitted effect of over 50% in size
Starred values were filed as active, the others as inactive; ? = inconclusive; . = not tested or not shown; [ ] = dose if it differs, or a comment. The call rests on the fitted dose curve; in most records, active means well fitted curve in the direction sought with a large enough effect; inconclusive means small, poorly fitted or top-dose-only effect, or another doubt; inactive means no such curve, though single readings can be large; an effect the other way counts as inactive or inconclusive. Potency means the concentration at half of the fitted maximal effect.

SMILES	Sfp PPTase inh	BAZ2B inh	G9a inh	HP1b binding inh	TDP1 inh	JMJD2A Tudor inh
CN(C)CCN(C(=O)c1ccc2c(c1)OCCO2)c1nc2cc3c(cc2s1)OCO3	-10%	?	.	-25%	7%	?
COc1ccc2c(c1)Oc1ncn(CCN3CCOCC3)c(=N)c1C2c1ccc(OC)c(OC)c1 (centres undefined)	.	.	.	.	2%	-20%
Cc1cc(N2C(=O)c3ccc(C(=O)Nc4ccc(CC(=O)O)cc4)cc3C2=O)no1	5%	2%	.	12%	-2%	-21%
Cc1ccc(-c2n[nH]c(Cc3ccccc3)n2)cc1	2%	-6%	.	43%	-3%	-10%
COc1cc(C(=O)O/N=C2/C=C(C)C(=O)C=C2C)cc(OC)c1OC	6%	-9%	-11%[59 µM]	61%	3%	-13%
O=C(N/N=C/c1ccc(O)cc1O)c1ccncc1	13%	32µM*	41%	51%	.	56µM*
O=C(CCSc1ccccc1)N1CCOCC1	13%	-3%	5%[59 µM]	?	1%	8%
COc1ccc(-c2cn(-c3ccc(C)c(Cl)c3)c(=S)[nH]2)cc1OC	-24%	-10%	50µM*	-4%	.	-15%
O=C(CC1CC2CCC1C2)N1CCN(S(=O)(=O)c2ccccc2C(F)(F)F)CC1 (centres undefined)	.	-3%	6%[12.7 µM]	47%	-1%	2%
O=C(CCN1C(=O)/C(=C/c2ccccc2)SC1=S)NCCc1ccc(O)cc1	25%	-17%	51%	19%	2%	-8%
Oc1ccc(-c2csc(Nc3cccc4ccccc34)n2)cc1O	50µM*	35µM*	13µM*	?	8%	40µM*
Cc1ccc(-c2n[nH]c(=S)n2/N=C/c2ccc(C)o2)cc1	71µM*	?	0.89µM*	3%	4%	25µM*
c1ccc2c(c1)OCC(c1nn3c(Cn4nnc5ccccc54)nnc3s1)O2 (centres undefined)	2.5µM*	50µM*	5µM*	?	.	?
COc1ccccc1-c1ccc(/C=C2\C=CC(=O)O2)o1	?	50µM*	?	-27%	.	?
CCc1nc(-c2cc(S(=O)(=O)N3CCN(c4ccccc4OC)CC3)ccc2OC)no1	.	-18%	-10%[59 µM]	28%	6%	-6%
CCN1C(=O)/C(=C\c2cccs2)C(C(=O)OC)=C1C	-1%	50µM*	45µM*	?	2%	56µM*
Cc1ccc(Cl)cc1NC(=O)c1cc(S(=O)(=O)N2CCCCCC2)cn1C	.	-7%	7%[59 µM]	14%[57 µM]	3%	-19%
Cc1c(Br)c(=O)oc2c(Br)c(O)ccc12	-2%	-3%	-47%	7%	-3%	-8%
c1ccc(-c2nc(-c3cccnc3)cs2)cc1	-10%	5%	16%[0.501 µM]	50%	.	4%
COc1ccc(-c2cn3cc(Cl)ccc3n2)cc1OC	-11%	?	79µM*	6%	-4%	-4%
Cc1c(NC(=S)N/N=C/c2ccc(Br)cc2)c(=O)n(-c2ccccc2)n1C	18%	-18%	-47%	22%	9%	-9%
CN(CCNC(=O)c1ccc(/C=N/O)nc1)Cc1ccccc1	-9%	?	25µM*	4%	5%	8.9µM*
Cc1ccc2cc(CN(Cc3ccccc3)Cc3nnnn3C3CCCC3)c(=O)[nH]c2c1	-2%	4%	-7%[12.7 µM]	14%	4%	-27%
CN(C)c1ccc(N2C(=O)CC(Sc3ccccc3C(=O)O)C2=O)cc1 (centres undefined)	45µM*	?	1.4µM*	25%	-3%	?
COc1c(OC(C)=O)c(=O)n2c3ccccc3c3ccnc1c32	.	5%	21%[12.7 µM]	22%	.	-14%
SMILES	Sfp PPTase inh	BAZ2B inh	G9a inh	HP1b binding inh	TDP1 inh	JMJD2A Tudor inh
CCOc1cc(N2CCOCC2)c(OCC)cc1NS(=O)(=O)c1cc(NC(C)=O)ccc1OC	-2%	71µM*	45µM*	12%	.	-33%
c1ccc2[nH]c(-c3cnco3)cc2c1	15%	-6%	16%[0.501 µM]	-4%	.	-28%
CCOc1ccc(NC(=S)N(Cc2ccc(N(C)C)cc2)Cc2ccco2)cc1	5%	35µM*	40µM*	?	10%	16µM*
CC(C)c1cccc(-c2ccc3c(c2)S(=O)(=O)c2cccc(C(=O)NCc4ccccc4Cl)c2C3=O)c1	.	.	.	22%	-1%	-19%
Cc1cc2c(ncn2C)c(NS(=O)(=O)c2cc(Cl)ccc2Cl)c1C	7%	11%	8.9µM*	35%	-3%	-10%
O=C(NC(=S)Nc1cccc2cccnc12)c1ccccc1	9%	9%	-16%	12%	-2%	-9%
C1CCCC(NC2=NCCO2)CCC1	13%	-11%	2%	20%	-7%	-16%
CCOC(=O)c1ccc2c(c1)nc(SCC(=O)c1ccco1)n2CC	50µM*	-12%	?	28%	0%	?
O=C(Nc1ncccc1O)c1ccc2c(c1)OCO2	.	?	?	12%	0%	18µM*
CCOc1cc(N2CCOCC2)c(OCC)cc1NC(=O)Cc1ccccc1	-6%	?	.	3%	4%	-31%
CC(C)OC(=O)CSc1nnc(Cc2ccccc2)n1Cc1ccco1	22µM*	6%	8.9µM*	8%	8%	-12%
CC(=O)OC1=C(C#N)Cn2ccc3cccc1c32	-2%	-12%	11µM*	.	2%	.
CC(C)(C)OC(=O)N1CCC[C@H]1c1nnc(SCC(=O)Nc2ccc(Br)cc2)o1	6%	0%	-4%	12%	3%	6%
COc1ccc(Nc2nc(OC)nc(OC)n2)cc1	-3%	0%	25%	29%	.	-10%
CNC(=O)COC(=O)c1c2c(nc3ccccc13)CCC2	-3%	50µM*	.	11%	.	?
CN(/C=C/C(=C\C=[N+](C)c1ccccc1)OCCCS(=O)(=O)[O-])c1ccccc1	79µM*	15%	.	8%	-3%	-17%
C/C(=N\NC(=O)C1(C)CC1(Br)Br)c1ccc([N+](=O)[O-])cc1 (centres undefined)	6%	-1%	20%[59 µM]	30%	6%	-9%
Cc1ccc(/C=N/NC(=O)CSc2nnc(-c3ccccc3)n2-c2ccc(Cl)cc2)o1	-28%	?	45µM*	-11%	6%	-34%

Bioassay records (PubChem BioAssay)
